Screening results from PubChem.
Shn3 3UTR inh: inhibitors of Schnurri-3 3'UTR reporter in osteoblasts; inhibition, % at 12.5 µM; Clone20 osteoblast Shn3 3'UTR firefly luciferase, 24 h; actives 0.52% (n = 360,000); AID 588674;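 active = mean inhibition of at least 75% with every replicate also reaching 75%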;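 note: 0% = median of neutral control wells and 100% = pilot-screen positive control compound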
TRPM1 prom inh: reduces MITF-dependent TRPM1 promoter luciferase signal; SK-MEL-5 TRPM1 promoter luciferase, 24 h; actives 0.83% (n = 330,000); inhibition, % at 12.5 µM;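 active = mean inhibition across replicates of 60% or more, whatever share of single replicates reaches that level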
LGR2 antag: Drosophila LGR2 receptor signaling inhibition. AID 720647. inhibition, % at 9.99 µM. actives 0.35% (n = 380,000). HEK293 LGR2, CRE-luciferase, bursicon-stimulated, 4 h;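 active = drop in luminescence signal, shown as inhibition above about 50% in the replicate tests, limit read from the data, passing the limit was not always enough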;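 note: agonist challenge used bursicon conditioned medium at about half maximal strength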
LMP1 NFkB inh: Epstein-Barr LMP1 NF-kappaB reporter inhibition; LMP1-induced NF-kappaB luciferase reporter cells, luminescence; inhibition, % at 12.5 µM; actives 0.69% (n = 350,000); AID 504558; in the data active = inhibition above about 41%;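 note: 0% = neutral control wells and 100% = reference inhibitor control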
EWS-Fli block: blocks EWS/Fli oncoprotein-driven transcription | inhibition, % at 12.6 µM | actives 0.67% (n = 350,000) | A673 NR0B1-luciferase reporter, viability-normalised;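 active = mean inhibition of at least 50% after viability correction, with every replicate also passing that limit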;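 note: firefly luciferase signal divided by Alamar Blue viability fluorescence both relative to DMSO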
PAX8 inh HTS: lowers PAX8-driven luciferase in RMG-I cells; inhibition, % at 12.6 µM; RMG-I TPO-luciferase reporter, SteadyGlo, 24 h; actives 1.2% (n = 360,000); AID 652154;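 active = mean replicate inhibition at least 60% with every replicate also reaching 60%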;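 note: luciferase light reporting Pax8 driven TPO promoter activity; plate controls were median of neutral control wells for no effect and mitoxantrone controls for full effect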
* = called active by the depositor; ? = inconclusive; / = not tested or not shown. The list is not random: actives were taken first. Their share in the collection is about 2.2%.

SMILES | Shn3 3UTR inh | TRPM1 prom inh | LGR2 antag | LMP1 NFkB inh | EWS-Fli block | PAX8 inh HTS
O=C(Cn1ncc(Cl)c(Cl)c1=O)NC(=O)NC1CCCCC1 | 74 | 115* | 96* | 4 | 62* | 91*
CNC[C@H]1OCCCC[C@@H](C)Oc2ccc(NC(=O)Nc3ccccc3)cc2C(=O)N([C@H](C)CO)C[C@H]1C | / | / | / | / | -10 | -25
C=CCNC(=O)[C@H]1[C@@H]2C(=O)O[C@@H](c3ccccc3)[C@@H](c3ccccc3)N2[C@@H](c2ccccc2OCCO)[C@]12C(=O)N(C(=O)OCCOC)c1ccc(C#CC3(O)CCCCCC3)cc12 | / | / | / | / | 12 | 53
COC(=O)C[C@@H]1CC[C@@H]2[C@@H](COc3ccc(NC(=O)c4cscn4)cc3C(=O)N2C)O1 | / | / | 11 | / | 23 | 31
C=C1CCc2c([nH]c3ccc(OCC(C)C)cc23)C1=O | 81 | 58 | 8 | 9 | ? | 111*
COC(=O)c1cccc(NC(=O)Nc2ccc(Cl)cc2)c1 | -40 | -10 | -13 | -5 | 75* | -63
C[C@H]1CN([C@@H](C)CO)C(=O)Cc2cc(NC(=O)Nc3ccc4c(c3)OCO4)ccc2O[C@H]1CN(C)S(=O)(=O)c1ccccc1 | / | / | 12 | / | 55* | /
C=C1C(=O)[C@]23C[C@H]1CC[C@H]2[C@]1(C)[C@@H](OC(C)=O)CC[C@@](C)(C(=O)OC)[C@H]1C[C@@H]3OC(C)=O | 96* | / | 29 | / | 61* | 117*
COc1ccc(S(=O)(=O)N(C)C[C@@H]2OCCCC[C@H](C)Oc3ccc(NC(=O)Nc4ccc5c(c4)OCO5)cc3C(=O)N([C@H](C)CO)C[C@@H]2C)cc1 | / | / | 19 | / | 2 | 10
C[C@@H]1CN([C@@H](C)CO)C(=O)c2cc(NS(=O)(=O)c3ccccc3)ccc2O[C@@H](C)CCCCO[C@@H]1CN(C)C(=O)Nc1cccc2ccccc12 | / | / | 21 | / | 12 | -1
C[C@@H]1CN([C@H](C)CO)C(=O)c2cc(NC(=O)Nc3ccc(C(F)(F)F)cc3)ccc2O[C@@H](C)CCCCO[C@@H]1CN(C)Cc1ccncc1 | / | / | -2 | / | -90 | 93*
C[C@H]1CCCCO[C@H](CN(C)S(=O)(=O)c2ccc(F)cc2)[C@@H](C)CN([C@@H](C)CO)C(=O)c2cc(NS(=O)(=O)c3ccc(Cl)cc3)ccc2O1 | / | / | 7 | / | 7 | 89*
CO/N=C(\Cn1ncc(N2CCCC2)c(Br)c1=O)c1ccc(Cl)cc1 | 6 | -2 | -12 | -4 | / | /
O=C(N/N=C/c1ccccc1)C(=O)N/N=C/c1ccccc1 | -3 | -7 | -1 | -4 | 0 | -6
CCOC(=O)N1C(=O)[C@](c2ccc(Cl)cc2)(C(C)C)N1C(=O)OCC | -7 | 39 | 26 | -1 | -5 | 6
COc1ccc2c3c([nH]c2c1)[C@@H](CO)N(Cc1nccs1)CC31CCN(Cc2nccs2)CC1 | / | / | -15 | / | 0 | /
O=[N+]([O-])c1cc2c(ccc3occc32)o1 | / | / | 24 | / | 37 | 107*
Cc1cc(N/C=C/C(=O)c2cccs2)ccc1F | -66 | -25 | -44 | -67 | -83 | -127
C[C@H](CO)N1C[C@H](C)[C@@H](CN(C)Cc2ccc(-c3ccccc3)cc2)Oc2ccc(NC(=O)C3CC3)cc2CC1=O | / | / | 11 | / | -4 | 104*
O=C(C[C@@H]1C[C@@H]2c3cc(NS(=O)(=O)c4ccc(F)cc4)ccc3O[C@@H]2[C@@H](CO)O1)NCc1ccc(-c2ccccc2)cc1 | / | / | / | / | 18 | 87*
CCCCCCCCC(c1nc2ccccc2[nH]1)N1CCN=C1c1cc2ccccc2[nH]1 (configuration not stated) | 16 | / | 80* | / | 38 | 27
CCOC(=O)C1=C(CN2CCSCC2)NC(=O)NC1c1ccc2c(c1)OCO2 (configuration not stated) | -3 | -2 | -2 | 1 | -3 | 10
O=C(NCC[C@H]1CC[C@H](NS(=O)(=O)c2ccc(F)cc2)[C@@H](CO)O1)Nc1ccc(Cl)cc1 | / | / | -11 | / | -42 | -18
CCS(=O)(=O)c1ccc(N=Nc2ccc(O)c3ncccc23)c(OC)c1 | 95* | 66* | 47 | -14 | 11 | 97*
COc1ccc(S(=O)(=O)N(C)C[C@H]2OCCCC[C@H](C)Oc3ccc(NS(C)(=O)=O)cc3C(=O)N([C@@H](C)CO)C[C@@H]2C)cc1 | / | / | -2 | / | 6 | -8
O=c1c2sccc2nc(SCc2ccc([N+](=O)[O-])cc2)n1Cc1ccccn1 | 34 | -22 | -7 | -15 | -4 | 69*
COCC(=O)N1CC2(C1)CN(Cc1cc(F)ccc1F)[C@H](CO)c1[nH]c3cc(OC)ccc3c12 | / | / | -2 | / | 13 | -2
CC(C)c1ccc(OCCCN2CCC(C(O)(c3ccccc3)c3ccccc3)CC2)cc1 | / | / | 103* | / | 33 | 53
